Screening data from PubChem BioAssay.
Glioma ERSR ind = ER stress response induction in glioma; U87-MG GRP78 promoter luciferase reporter, 16 h; Potency, µM, for the others: top-dose activation, actives largely listed as activators; 420,000 tested, 0.02% active; AID 602332; further: potency means the concentration at half of the fitted maximal effect; series mostly up to about 76 µM; % of control where 0% means no effect; nearly all actives have a fitted effect of over 35% in size
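ERSR induction read as luciferase luminescence (Bright-Glo, 10 min at room temperature) in stably transfected human U87-MG glioma cells exposed to compounds for 16 h, using GRP78 as sensor.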
AT treatment = potential ataxia-telangiectasia treatment. AID 485349. F2112 A-T fibroblasts, KAP-1 phosphorylation AlphaLISA; neocarzinostatin DNA damage 30 min before lysis. 320,000 tested, 0.19% active. Potency, µM (highest dose often 57.5 µM), inactives show at the highest dose activation, usual class: activators; further: potency means the concentration at half of the fitted maximal effect; % of control where 0% means no effect; nearly all actives have a fitted effect of over 45% in size
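ATM-like activity read as KAP-1 phosphorylation via AlphaLISA donor/acceptor antibody pairs after lysis and 6 hr at 25C. Cells were ATM-null patient fibroblasts (F2112, hTERT), dosed 60 min, then exposed to the DSB inducer NCS for 30 min.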
MBNL1 CUG block = inhibitors of human MBNL1 binding to CUG repeat RNA. Potency, µM (titrated, usually from 57.5 µM), without a hit: at the top dose activity change, negative = inhibition, most hits filed as inhibitors. Q9NR56. TR-FRET MBNL1-His/biotin-(CUG)12 binding, 665/545 ratio. 280,000 tested, 0.036% active. AID 2675; active means well fitted inhibition curve with a large enough effect in the signal ratio, with a control signal flat, not every such curve was filed as active; inconclusive means small, poorly fitted or top-dose-only effect, or effect the other way, or a change in a side signal; inactive means no such curve, though single readings can be large or run the other way; the % refers to the signal ratio; further: potency means the concentration at half of the fitted maximal effect; on the % scale 0 is the no-effect control and ±100 the full control effect
Target sequence (Q9NR56 whole entry, looked up): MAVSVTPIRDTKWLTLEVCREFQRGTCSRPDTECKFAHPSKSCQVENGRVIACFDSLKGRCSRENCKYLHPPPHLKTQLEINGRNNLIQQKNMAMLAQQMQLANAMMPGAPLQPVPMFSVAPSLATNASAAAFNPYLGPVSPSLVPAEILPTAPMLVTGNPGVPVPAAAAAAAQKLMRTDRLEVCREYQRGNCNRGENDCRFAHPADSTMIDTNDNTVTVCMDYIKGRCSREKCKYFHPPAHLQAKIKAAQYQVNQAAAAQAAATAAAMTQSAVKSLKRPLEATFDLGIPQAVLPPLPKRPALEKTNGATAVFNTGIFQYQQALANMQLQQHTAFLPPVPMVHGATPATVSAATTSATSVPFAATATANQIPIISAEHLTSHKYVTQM
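TR-FRET between His-tagged MBNL1 and biotin-(CUG)12 RNA, detected with Tb anti-His antibody (0.055 ng/ul) and streptavidin-XL665 (5 nM), 60 min at room temperature. Compounds titrated 92 nM to 58 uM; 665/545 nm ratio normalized to buffer and complex controls.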
Mito fusion yeast = mitochondrial division inhibition or fusion activation; AID 485298; S. cerevisiae fusion-defective mutant growth rescue, CellTiterGlo 48 h; 320,000 tested, 0.23% active; Potency, µM (titrated, usually from 46.1 µM), for inactives: top-dose growth rescue (activation), hits mostly activators; further: potency means the concentration at half of the fitted maximal effect; % of control where 0% means no effect; nearly all actives have a fitted effect of over 45% in size
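Temperature-sensitive fusion-defective S. cerevisiae (e.g. fzo1-1, mgm1-5) were grown with compound in YPEG medium (3% ethanol, 3% glycerol) for 48 hours at 37C. Growth rescue was measured as viability by CellTiterGlo luminescence after 10 minutes at ambient.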
ClpP mod = qHTS Assay for Activators of ClpP. AID 651965, 2013. Potency, µM (series often up to 57.5 µM), for inactives: top-dose activity change, negative = active. purified B. subtilis ClpP, FRET peptide cleavage, 20 min. ATP-dependent Clp protease proteolytic subunit (Bacillus subtilis (strain 168)), P80244. 340,000 tested, 1.9% active; active means well fitted falling curve with a large enough effect; inconclusive means small, poorly fitted or top-dose-only effect; inactive means no such curve, though single readings can be large or run the other way; further: potency means the concentration at half of the fitted maximal effect; the source files actives as falling curves though it sought activators and does not explain the sign; nearly all actives have a fitted effect of over 65% in size
Target sequence (P80244 whole entry, looked up): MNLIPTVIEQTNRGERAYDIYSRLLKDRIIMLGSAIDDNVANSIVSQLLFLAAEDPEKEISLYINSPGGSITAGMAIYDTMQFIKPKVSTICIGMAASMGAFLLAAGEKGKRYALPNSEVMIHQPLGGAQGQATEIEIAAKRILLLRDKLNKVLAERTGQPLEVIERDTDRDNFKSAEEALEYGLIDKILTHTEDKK
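ClpP 10 microg/mL final, pH 8 Tris/KCl buffer with BSA, glycerol, Tween-20; compound pinned in; FRET-FV substrate; RT 20 min; Ex320/Em430; ΔFRET vs ADEP 5.8 microM, DMSO, no enzyme.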
TCR activator = activators of T cell receptors; primary human leukocytes, anti-CD3, IL-2 HTRF, 48 h; 330,000 tested, under 10 active; Potency, µM (titrated, usually from 9.22 µM), for the others: at the highest dose activation of IL-2 secretion, most hits filed as activators; further: % of control where 0% means no effect
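TCR engagement came from a-CD3 beads alone, with compounds added to primary human leukocytes for 48 hr. Secreted IL-2 bridged europium cryptate- and d2-labelled anti-IL-2 antibodies, giving FRET emission at 665nm after 320nm excitation.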
The depositor's hits bear a star; ? = inconclusive; / = no result shown; ! = a repeat was not active; [ ] = remark or other dose. Hits are enriched below; roughly 1.8% of the tested compounds scored in any of these assays. Unless noted, the call rests on the fitted dose curve; in most records, active means well fitted curve in the direction sought with a large enough effect; inconclusive means small, poorly fitted or top-dose-only effect, or another doubt; inactive means no such curve, though single readings can be large; an effect the other way counts as inactive or inconclusive.

SMILES | Glioma ERSR ind | AT treatment | MBNL1 CUG block | Mito fusion yeast | ClpP mod | TCR activator
Cc1ccc(CN2CCN(CCCc3ccccc3)CC2CCO)cc1 (stereo unspecified) | -3% | -6% | -4% | -14% | 1% | -2%
CCC1CN(CCNC(=O)C2CCCCN2C)Cc2cc(OC)ccc2O1 (stereo unspecified) | 1% | / | / | / | / | /
Cc1ccc(Cl)c(Nc2ccccc2C(=O)O)c1Cl | 2% | -14% | ? | 5.2µM*! | -1% | -4%
Cc1ccc(-c2ccc(CCC(=O)O)o2)cc1 | -4% | -2% | 2% | 4% | 16µM* | -2%
CN(C(=O)COC(=O)c1ccccc1NCCO)C1CCS(=O)(=O)C1 (stereo unspecified) | -2% | 23% | / | 3% | 20µM* | 2%
CCCCNc1ccc2c3c(cccc13)C(=O)N(CCCC)C2=O | -3% | 28µM* | 20% | 16% | -1% | 1%
CN(CCOc1ccc(Cl)cc1)C(=O)c1cc(-c2ccco2)nc2ccccc12 | -6% | 4% | / | ? | 28µM* | 3%
CC1(C)CC(NC(=O)C(C)(C)Oc2ccc(Cl)cc2)CC(C)(C)N1 | -4% | 7% | -6% | -4% | -2% | -1%
COCCNC(=O)c1cc2c(-c3ccccc3F)nn(C)c2s1 | 0% | 3% | 0% | -5% | 25µM* | 5%[46.1 µM]
CCCCCn1c(=O)[nH]c2cc(C(=O)NCCCN3CCC(C)CC3)ccc2c1=O | -2% | 1% | 2% | 1% | 28µM* | -3%
Nc1c(S(=O)(=O)c2cccs2)c2nc3ccccc3nc2n1/N=C/c1cccc(O)c1 | -13% | 19% | 16% | 13% | 2.8µM* | -2%
COc1ccccc1N1CCN(c2ncnc3c2c(-c2ccccc2)cn3-c2cccc(C)c2)CC1 | -2% | / | / | / | 11µM* | /
COc1ccc(CCNC(=O)c2cc3ccccc3oc2=O)cc1 | -6% | -2% | 10% | -3% | -1% | /
CN(CC(=O)NCCCN1CCOCC1)S(=O)(=O)c1ccc(Cl)cc1 | -4% | 15% | / | / | 20µM* | 4%
CN1C(C(=O)Nc2ncccn2)=C(O)c2ccccc2S1(=O)=O | 1% | -1% | 13% | 20% | / | -5%
Cc1cc2n(n1)C(c1c[nH]c3ccccc13)Nc1ccccc1-2 (stereo unspecified) | 2% | 13% | 2% | ? | 22µM* | 1%
Cc1cc(C(F)(F)F)c2c(C)nn(-c3ccccc3)c2n1 | -2% | / | / | / | 28µM* | 8%
COc1ccc(C2=NN(S(C)(=O)=O)C(c3cn(-c4ccccc4)nc3-c3cccs3)C2)cc1 (stereo unspecified) | -3% | / | / | / | 14µM* | /
Cc1ccc(-c2nc(CSCC(=O)NCCCN3CCOCC3)c(C)o2)cc1 | -1% | 1% | 7% | 1% | -4% | 0%
COc1cc(Cl)c(C)cc1NC(=O)CCc1c(C)nc2c3cccnc3nn2c1C | 0% | / | / | / | 25µM* | /
COc1ccc(O)c(C(=O)c2cnc3nc4ccccc4n3c2)c1 | -6% | -2% | 8% | -7% | 28µM* | -1%[46.1 µM]
CN(C)c1ncc2nc(-c3ccc(Cl)cc3)c(=O)n(Cc3cccs3)c2n1 | -3% | / | / | / | / | /
O=C(N=C1N=C2C=CC=CN2Cc2ccccc21)c1ccc(S(=O)(=O)N2CCCC2)cc1 | 2% | 30% | -6% | -4% | / | -4%
CCNC(=O)C(=O)Nc1ccc2c(c1)N(S(=O)(=O)c1cccs1)CCC2 | -4% | -11% | / | 7% | 1% | -4%
O=C(OC1Cc2c(O)cc(O)cc2OC1c1cc(O)c(O)c(O)c1)c1cc(O)c(O)c(O)c1 (stereo unspecified) | -4% | / | / | / | / | /
SMILES | Glioma ERSR ind | AT treatment | MBNL1 CUG block | Mito fusion yeast | ClpP mod | TCR activator
COCCn1c(=S)[nH]c2cc(C(=O)NCc3ccccc3)ccc2c1=O | -5% | / | / | / | -1% | /
Cc1ccc(Nc2c(-c3ccco3)nc3ccc(C)cn23)cc1 | -3% | / | / | / | 6.3µM* | /
Cc1ccc(-c2nnn(CC(=O)Nc3ccccc3-c3ccccc3)n2)c(-n2cnnn2)c1 | -10% | 10% | -3% | -1% | 11µM* | 0%
CCC(C)c1cc([N+](=O)[O-])cc([N+](=O)[O-])c1OC(=O)OC(C)C (stereo unspecified) | -10% | / | / | / | / | /
COCCN1CCN(C(=O)c2cnn(-c3nccc(-c4cc5ccccc5o4)n3)c2C2CC2)CC1 | -3% | / | / | / | / | /
CCCc1nc(N2CCCC2)c(C#N)c2c1CCCC2 | -4% | 9% | -8% | 5% | 32µM* | 1%
COc1ccc(O)c(CN2CCOc3c(cc(-c4cccc(OC)n4)cc3OC)C2)c1 | -4% | / | / | / | / | /
C=C(C)n1c(=O)n(Cc2ccccc2C)c2ccccc21 | -3% | 11µM* | -8% | 5% | -1% | -21%
COc1ccc(C2C(C#N)=C(C)NC3=C2C(=O)CC(C)(C)C3)c(OC)c1 (stereo unspecified) | -2% | 15% | 9% | -2% | ? | -1%
CCCn1c(=N)n(CC(=O)OCC)c2ccccc21 | -2% | -2% | 4% | 0% | 1% | -1%
Nc1nc(-c2ccccc2)[nH]c(=O)c1N | -3% | 2% | 24%[11.5 µM] | -24% | 28µM* | 1%[46.1 µM]
CCCn1c2ccccc2c2nnc(SCc3[nH]c(=O)[nH]c3C(=O)CCCCC(=O)OCC)nc21 | 16% | -2% | ? | -16% | 2% | 0%[46.1 µM]
CCOc1cc2c(C#N)c(N3CCCCC3)nc(N)c2c(N)n1 | 6% | 2% | ? | 4% | 25µM* | /
Nc1nc(SC2c3cccc4cccc(c34)C2NS(=O)(=O)c2ccccc2)n[nH]1 (stereo unspecified) | -6% | 7% | / | -15% | 0% | 1%[46.1 µM]
S=c1[nH]nc(COc2ccccc2)n1/N=C/c1ccccc1Cl | -1% | 5µM* | -4% | -15% | 2% | 8%
O=C1C=C(NCC2CCCO2)C2(CCCCC2)O1 (stereo unspecified) | -5% | -1% | 0% | -1% | 0% | /
Cn1ccc(C(=O)NCC2CCC3(CCN(Cc4cc(F)cc(F)c4)CC3)O2)n1 (stereo unspecified) | -5% | / | / | / | / | /
FC(F)(F)c1ccccc1-c1nccc(-n2ccnc2)n1 | -2% | / | / | / | / | /
CCOc1ccc2c(c1)C(C)=CC(C)(C)N2C(=O)Nc1ccccc1 | 12% | / | 15% | -3% | 28µM* | -2%
